From PubChem BioAssay (NCATS)
Values joined by “and” are separate entries in the source; they are usually repeats but may differ in a detail not shown here. Identical values can stand only once. Records with an inconclusive call do not appear. Some structures have more than one record in an assay (separate samples or runs), and their calls can disagree. Active and inactive are the calls of the source. Calls come from the whole dose curve; as a rule, active = well fitted curve in the direction sought with a large enough effect; inconclusive = small, poorly fitted or top-dose-only effect, or another doubt; inactive = no such curve, though single readings can be large; an effect the other way counts as inactive or inconclusive.

What was measured:
[1] = P-glycoprotein substrates identified in KB-3-1 adenocarcinoma cell line, qHTS therapeutic library screen (AID 1346986); note: nearly all actives have a fitted effect of over 60% in size;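 note: potency is the fitted concentration of half-maximal effect; potency is for cytotoxicity meaning loss of cell viability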
How it was run: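 Viability read by CellTiter-Glo after 72 h compound exposure in dose-response of KB-3-1 and KB-8-5-11 (P-gp-high) cells. Hits needed AC50 < 10 uM, >50% maximum response and curve class -1.1 to -2.4. Cherry-picks retested ± tariquidar, including pcDNA/MDR-19 HEK-293 pair.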

[2] = P-glycoprotein substrates identified in KB-8-5-11 adenocarcinoma cell line, qHTS therapeutic library screen (AID 1346987); note: nearly all actives have a fitted effect of over 65% in size; note: potency is the fitted concentration of half-maximal effect
How it was run: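 Luminescence from CellTiter-Glo, read 5 min after addition, quantified survival of KB-8-5-11 (P-gp-overexpressing) cells exposed to compounds for 72 h. AC50 was derived from concentration-response curves.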

[3] = NS1 protein of Zika virus - qHTS assay to identify small molecule inhibitors in human HEK 293 cells (AID 1347053); note: nearly all actives have a fitted effect of over 55% in size; note: potency is the fitted concentration of half-maximal effect
How it was run: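 Compound-treated (1 h pre-infection) HEK 293 cells infected with ZIKV MR766, MOI = 0.5; after 24 h at 37 C, NS1 read by TR-FRET; data normalized to uninfected and infected controls.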

[4] = qHTS of pediatric cancer cell lines to identify multiple opportunities for drug repurposing: Primary screen for TC32 cells (AID 1347089); note: nearly all actives have a fitted effect of over 60% in size; note: potency is the fitted concentration of half-maximal effect
How it was run: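 qHTS, TC32, 48 h drug treatment, CellTiter-Glo luminescence as a proxy for metabolically active cells; primary top concentration 46 µM (MIPE 11-pt, NPC 8-pt); confirmatory 11-pt.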

[5] = qHTS of pediatric cancer cell lines to identify multiple opportunities for drug repurposing: Primary screen for DAOY cells (AID 1347090); note: nearly all actives have a fitted effect of over 55% in size; note: potency is the fitted concentration of half-maximal effect
How it was run: (§1)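 Cell viability, CellTiter-Glo luminescence; 500-1,000 cells/well, 8- or 11-point titration, 48 h compound exposure at 37 degrees C, 5% CO2. Controls: DMSO neutral, bortezomib 2.3 µM final as positive.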

[6] = qHTS of pediatric cancer cell lines to identify multiple opportunities for drug repurposing: Primary screen for SJ-GBM2 cells (AID 1347091); note: potency is the fitted concentration of half-maximal effect
How it was run: as §1

[7] = qHTS of pediatric cancer cell lines to identify multiple opportunities for drug repurposing: Primary screen for A673 cells (AID 1347092); note: nearly all actives have a fitted effect of over 45% in size; note: potency is the fitted concentration of half-maximal effect
How it was run: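 Luminescence from CellTiter-Glo, taken after 15 min at room temperature, served as the proxy for metabolically active cells following 48 h treatment. Both potency and efficacy were taken from curves fitted to the titration data.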

[8] = qHTS of pediatric cancer cell lines to identify multiple opportunities for drug repurposing: Primary screen for SK-N-MC cells (AID 1347093); note: potency is the fitted concentration of half-maximal effect
How it was run: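 Metabolically active cells were quantified by ATP-dependent luminescence (CellTiter-Glo, 15 min at room temperature) following 48 h treatment. Cells had been plated at 500-1,000 per well and settled for 5 h beforehand.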

[9] = qHTS of pediatric cancer cell lines to identify multiple opportunities for drug repurposing: Primary screen for BT-37 cells (AID 1347094); note: potency is the fitted concentration of half-maximal effect
How it was run: (§2)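 CRCs from 8- or 11-point titrations (lowest final 0.59 nM NPC, 0.78 nM MIPE). Cell viability: CellTiter-Glo after 48 h incubation, 15 min room-temperature development, luminescence imaging.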

[10] = qHTS of pediatric cancer cell lines to identify multiple opportunities for drug repurposing: Primary screen for NB-EBc1 cells (AID 1347095); note: potency is the fitted concentration of half-maximal effect
How it was run: as §2

[11] = Identifying Small Molecule Inhibitors of Pancreatic Cancer Stem Cells (Panc1, Adherent) (AID 1259362); conditions: Potency: viability; note: potency is the fitted concentration of half-maximal effect
How it was run: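 Endpoint: ATP-based luminescence, 48 h drug exposure. Bortezomib at 9.2 uM final as full-kill control; DMSO vehicle as negative control; activity normalized between vehicle and cell-free wells.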

[12] = Identifying Small Molecule Inhibitors of Pancreatic Cancer Stem Cells (A278, Adherent) (AID 1259361); note: nearly all actives have a fitted effect of over 35% in size
How it was run: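 Adherent (2D) versus sphere (3D) formats; spheres generated 14 d in SCM beforehand. Compound transferred by pin tool after 4 h, 48 h incubation, CellTiter-Glo endpoint.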

[13] = Identifying Small Molecule Inhibitors of Pancreatic Cancer Stem Cells (SN12C, Spheroid) (AID 1259360); conditions: Potency: SN12C spheroid viability
How it was run: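 Viability is scored by CellTiter-Glo luminescence 48 h after dosing, expressed as percent activity against vehicle and no-cell references. Spheroid formats rely on cells cultured 14 days in stem cell media beforehand.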

Cc1ccc(NC(=O)C2(c3ccc4c(c3)OC(F)(F)O4)CC2)nc1-c1cccc(C(=O)O)c1
active: Potency [3] 37.2 nM | Potency [4] 234 nM | Potency [5] 469 nM | Potency [6] 37.2 nM | Potency [7] 59 nM | Potency [8] 46.9 nM | Potency [9] 38.5 nM | Potency [10] 66.2 nM
inactive: Potency [1]
526 nM (active) and inactive: Potency [2]

C=CC(=O)Nc1cccc(Oc2nc(Nc3ccc(N4CCN(C)CC4)cc3OC)ncc2Cl)c1
active: Potency [3] 33200 nM | Potency [5] 37.2 nM | Potency [10] 2350 nM
inactive and 20.6 µM (active): Potency [2]
inactive: Potency [11]

N#CCNC(=O)c1ccc(-c2ccnc(Nc3ccc(N4CCOCC4)cc3)n2)cc1
active: IC50 (viability decrease) [12] 13200 nM | Potency [1] 3660 nM | Potency [2] 8.33 µM and 5.8 µM | Potency [5] 14800 nM | Potency [6] 13200 nM | Potency [7] 7430 nM | Potency [8] 4690 nM | Potency [9] 21700 nM

CC(C)(C)c1cc(C(C)(C)C)c(NC(=O)c2c[nH]c3ccccc3c2=O)cc1O
active: Potency [11] 23500 nM
inactive: Potency [2] | Potency [3] | Potency [4] | Potency [5] | Potency [6] | Potency [7] | Potency [9] | Potency [10]

O=C(O)c1ccc2cc(-c3ccc(O)c(C45CC6CC(CC(C6)C4)C5)c3)ccc2c1
active: IC50 (viability decrease) [12] 935 nM | Potency [3] 590 nM | Potency [5] 469 nM | Potency [6] 148 nM | Potency [7] 2350 nM | Potency [8] 372 nM | Potency [9] 863 nM

Cc1cc(Nc2cc(NC(=O)c3c(Cl)cccc3Cl)ccn2)nc(N)n1
active: Potency [1] 326 nM | Potency [2] 935 nM and 1.16 µM | Potency [3] 2350 nM | Potency [4] 930 nM | Potency [5] 1480 nM | Potency [6] 590 nM | Potency [7] 1180 nM | Potency [8] 132 nM | Potency [9] 544 nM | Potency [10] 332 nM

Cc1ccc(C(=O)Nc2cccc(C(F)(F)F)c2)cc1-c1ccc2nc(NCCN3CCOCC3)ncc2c1
active: Potency [11] 11800 nM | Potency [1] 8200 nM | Potency [2] 16.6 µM and 11.6 µM | Potency [5] 14800 nM | Potency [6] 6620 nM | Potency [7] 4690 nM | Potency [8] 4690 nM | Potency [9] 6110 nM

Cc1cn(-c2cc(NC(=O)c3ccc(C)c(Nc4nccc(-c5cccnc5)n4)c3)cc(C(F)(F)F)c2)cn1
active: Potency [6] 18700 nM | Potency [10] 23500 nM
inactive: Potency [13] | Potency [4] | Potency [5] | Potency [7] | Potency [9]

Nc1cc(C(F)(F)F)c(-c2cc(N3CCOCC3)nc(N3CCOCC3)n2)cn1
active: IC50 (viability decrease) [12] 662 nM | Potency [11] 1870 nM | Potency [2] 469 nM and 1.16 µM | Potency [5] 372 nM | Potency [6] 296 nM | Potency [7] 235 nM | Potency [8] 29.6 nM | Potency [9] 1530 nM

Cc1[nH]c2ccccc2c1CCNCc1ccc(C=CC(=O)NO)cc1
active: Potency [11] 148 nM | Potency [2] 935 nM | Potency [4] 1650 nM | Potency [5] 469 nM | Potency [6] 148 nM | Potency [7] 148 nM | Potency [8] 148 nM | Potency [9] 273 nM | Potency [10] 372 nM

CCCCOc1c(C(=O)c2c(F)cc(C)cc2F)cnc2n[nH]cc12
inactive and 3.66 µM (active): Potency [1]
inactive: Potency [2] | Potency [3] | Potency [4]
active: Potency [5] 11800 nM | Potency [6] 1180 nM | Potency [7] 2350 nM | Potency [8] 1660 nM | Potency [9] 17200 nM

N#Cc1c(O)c2c(-c3ccc(-c4ccccc4O)cc3)csc2[nH]c1=O
inactive: IC50 (viability decrease) [12] | Potency [11] | Potency [1] | Potency [2] | Potency [3] | Potency [5] | Potency [6] | Potency [7] | Potency [8] | Potency [9]

NC(=O)Nc1cc(-c2cccc(F)c2)sc1C(=O)N[C@H]1CCCNC1
active: Potency [11] 1480 nM | Potency [2] 14.8 µM and 7.31 µM | Potency [3] 264 nM | Potency [5] 1870 nM | Potency [6] 235 nM | Potency [7] 187 nM | Potency [8] 37.2 nM | Potency [9] 485 nM

Nc1ccccc1NC(=O)c1ccc(CNc2nccc(-c3cccnc3)n2)cc1
inactive: Potency [3]
active: IC50 (viability decrease) [12] 1180 nM | Potency [2] 2.96 µM and 2.31 µM | Potency [4] 6580 nM | Potency [5] 7430 nM | Potency [6] 2350 nM | Potency [7] 2350 nM | Potency [8] 187 nM | Potency [10] 743 nM

CCCn1c(=O)c2[nH]c(-c3cnn(Cc4cccc(C(F)(F)F)c4)c3)nc2n(CC)c1=O
inactive: Potency [1] | Potency [2] | Potency [3] | Potency [4] | Potency [5]

CC[C@@H]1C(=O)N(C)c2cnc(Nc3ccc(C(=O)NC4CCN(C)CC4)cc3OC)nc2N1C1CCCC1
active: Potency [11] 9.3 nM | Potency [2] 418 nM | Potency [3] 33.2 nM | Potency [4] 234 nM | Potency [6] 37.2 nM | Potency [7] 37.2 nM | Potency [9] 172 nM | Potency [10] 148 nM
